Screening data: PubChem BioAssay, several laboratories
Exocytosis inh = blocks lytic granule exocytosis | TALL-104 LAMP-1 surface exposure, flow cytometry; cells stimulated with thapsigargin and PMA | inhibition, % at 10 µM | hit rate 0.66% among 360,000;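 active = inhibition above about 55%, limit read from the data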
SMARCA2 activ = SMARCA2 function activation, primary screen | MG213 cells, MMTV-luciferase reporter, dexamethasone, overnight | activation, % at 9.1 µM | hit rate 1% among 370,000 | AID 652017; in the data active = activation above about 7.8%;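 also: 0% = vehicle wells and 100% = reference activator wells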
ALR H2O2 inh = human ALR oxidase inhibition via reduced H2O2; P55789; purified ALR, DTT oxidation, H2O2 HRP-luminol luminescence; inhibition, % (concentration not given with the values); hit rate 3.8% among 290,000;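 active = mean replicate inhibition above about 79%, with every replicate also reaching it, limit read from the data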
Target sequence (P55789 whole entry, looked up): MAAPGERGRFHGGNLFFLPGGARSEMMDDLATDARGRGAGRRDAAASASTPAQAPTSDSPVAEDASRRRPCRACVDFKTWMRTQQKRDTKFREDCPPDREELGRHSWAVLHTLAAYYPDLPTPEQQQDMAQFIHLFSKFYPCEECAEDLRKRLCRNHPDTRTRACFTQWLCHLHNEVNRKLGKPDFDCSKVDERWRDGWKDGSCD
M18AAP inhibitor = PfM18AAP enzyme inhibition | recombinant PfM18AAP, H-Glu-NHMec fluorogenic cleavage | inhibition, % at 7.35 µM | hit rate 1.2% among 290,000;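 active = inhibition above the campaign mean inhibition over all tested compounds plus 3 SD, cut at about 28% in these data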;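 also: 0% = plate median of test compound wells and 100% = 2 mM ZnCl2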
MIN6 prolif = inducers of beta-cell replication in MIN6 cells; hit rate 0.29% among 330,000; AID 2380; MIN6 cells proliferation, ATPlite luminescence, 48 h; cells starved in 0.2% serum; 100% = growth in 10% serum; proliferation, % at 10 µM;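 active = compounds whose signal lies at least 3.5 SD above the mean of all wells on their plate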;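 also: 0% = DMSO-treated cells in low-serum medium and 100% = 10% serum control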
JMJD2C inh = inhibitors of human GASC-1 (JMJD2C) demethylase; Q9H3R0; GST-JMJD2C(1-420) H3K9me3 demethylation, DELFIA europium; inhibition, % at 2.35 µM; hit rate 0.069% among 330,000;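 active = more than half of a compound's replicate wells show inhibition beyond 50%, single wells judged on their own value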;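 also: signal counts dimethyl H3K9 product captured on neutravidin plate; 0% = median of DMSO wells and 100% = 0.3 times that DMSO median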
Target sequence (Q9H3R0 1-420 limits assumed): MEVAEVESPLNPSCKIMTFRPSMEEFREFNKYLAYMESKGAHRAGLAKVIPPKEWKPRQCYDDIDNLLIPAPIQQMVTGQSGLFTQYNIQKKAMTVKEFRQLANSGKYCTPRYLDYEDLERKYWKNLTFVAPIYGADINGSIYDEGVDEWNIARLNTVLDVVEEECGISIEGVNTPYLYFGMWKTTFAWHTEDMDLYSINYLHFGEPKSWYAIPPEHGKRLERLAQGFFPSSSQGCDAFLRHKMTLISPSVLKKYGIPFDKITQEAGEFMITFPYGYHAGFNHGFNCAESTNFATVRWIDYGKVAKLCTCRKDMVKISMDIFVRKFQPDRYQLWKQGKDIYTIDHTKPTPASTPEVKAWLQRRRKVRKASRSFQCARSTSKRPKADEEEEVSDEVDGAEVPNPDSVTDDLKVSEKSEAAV
The depositor's hits bear a star; / = not tested or not shown. Shown are actives, neighbours in structure and some others; about 5.4% of the full set was active somewhere.

SMILES	Exocytosis inh	SMARCA2 activ	ALR H2O2 inh	M18AAP inhibitor	MIN6 prolif	JMJD2C inh
Cc1ccc(N(CC(=O)Nc2ccc(-c3nc4ccc(C)cc4s3)cc2)S(C)(=O)=O)cc1	-0.2	6.5	-10.4	-4.6	-2.2	21.5
N#CCC(=O)Nc1ccc(C(=O)OCC(=O)NC(=O)NCc2ccco2)cc1	-16.6	-3.5	97.9*	/	-2.3	-2.1
CCN1CCN(Cc2ccc(NC(=O)c3cc(NC(=O)c4nccnc4N)cc(OC)c3)cc2C(F)(F)F)CC1	2.8	3.9	-14.4	/	-7.8	-10.5
CC(Oc1ccc(Br)cc1)C(=O)N(C)CC(=O)Nc1ccc(N2CCOCC2)cc1 (configuration not stated)	1.2	-2.0	98.7*	/	0.4	2.5
O=c1c2ccccc2c2ccccc2c(=O)n1CC1CCCO1 (configuration not stated)	-1.3	-0.5	99.1*	6.2	-1.6	-2.2
O=C(CSCc1c(F)cccc1Cl)NCc1ccco1	2.2	-1.0	-0.3	-5.3	2.1	-2.0
Cc1ccc(OC(=O)COc2ccccc2C)cc1	2.6	0.5	-7.7	10.6	-3.1	2.8
COc1cccc(/C=N/NC(=S)Nc2cccc(C(=O)O)c2)c1O	1.2	1.9	69.4	38.2*	-5.6	7.6
CC(C)OP(=O)(OC(C)C)C(O)c1ccc(N(C)C)cc1 (configuration not stated)	-1.3	4.7	97.3*	6.4	1.5	13.1
Cc1cc(C(=O)CN2C(=O)CCC2=O)c(C)n1Cc1ccccc1	-2.3	-7.0	94.1*	12.9	-5.2	15.1
Cc1ccc(S(=O)(=O)NCc2ccccc2Br)cc1	2.0	-5.7	/	/	/	/
O=C(NC1CCCCN(Cc2ccc(Cl)cc2)C1=O)c1cccc(C(F)(F)F)c1 (configuration not stated)	/	-2.9	/	/	/	/
C#CCNC(=O)C[C@H]1C(=O)N(CCCOC)C2=CCCC[C@@]21C(=O)OCC	/	1.8	/	/	/	/
OC(c1ccccc1)(c1ccccc1)C1CCN(CCCOc2ccc(-c3ccc(F)cc3F)cc2)CC1	/	-6.9	/	/	/	/
Nc1ccc(OCCCc2c(N)nc(N)nc2N)cc1	10.5	-1.4	99.1*	2.0	0.6	3.4
COc1ccccc1Cc1c(-c2ccccc2)nc2ccc(C)cn12	/	1.6	/	/	/	/
Cc1ccc(CN2CCCC(C(=O)N3CCCC3)C2)cc1 (configuration not stated)	-5.4	-1.5	-7.2	-2.2	-3.3	-5.1
CC(=O)C1=C(O)C(=O)N(c2ccc(C)cc2)C1c1ccc([N+](=O)[O-])cc1 (configuration not stated)	-2.4	0.1	29.4	2.6	-3.7	-11.9
C=CCn1c(N)cc(=O)nc1SCC(=O)Nc1ccc(C(=O)OC)cc1	-18.1	0.6	98.8*	6.6	1.2	7.4
Cc1ccc(S(=O)(=O)N(CC(=O)Nc2ccccc2C(=O)O)c2cccc(Cl)c2C)cc1	-7.5	3.0	97.4*	-0.2	-1.4	4.5
c1ccc(NC2=Nc3cccc4cccc2c34)cc1	-0.9	-2.2	-7.2	5.6	-4.7	-0.8
O=C(NCc1ccco1)c1nn2c(C(F)(F)F)cc(-c3cccs3)nc2c1Cl	-0.7	0.3	-0.4	6.7	-4.0	-1.4
CCOC(=O)c1oc2ccccc2c1CN1CCN(c2ccccc2)CC1	2.2	-4.6	94.0*	3.9	-0.3	7.8
CC(=O)Nc1ccc(SCC(=O)Nc2ccc3c(c2)OCCO3)cc1	-25.9	4.0	97.9*	/	-3.6	-2.8
CN(C)c1cccc(/C=C2\CC3(OC(=O)C4CCCC4)CCCN2C3)c1 (configuration not stated)	/	-1.7	/	/	/	/
SMILES	Exocytosis inh	SMARCA2 activ	ALR H2O2 inh	M18AAP inhibitor	MIN6 prolif	JMJD2C inh
Cc1cccc(C(=O)N/N=C/C(C)Cc2ccc3c(c2)OCO3)c1 (configuration not stated)	-1.8	-1.1	-0.8	-4.2	-1.8	67.4*
CCNC(=O)NC(=O)CSc1ccccc1F	-2.7	-1.0	-2.8	0.0	0.0	-16.2
NC(=O)COC(=O)CSc1ccc2ccccc2c1	6.6	-0.8	98.8*	-5.7	-3.7	-1.1
Cc1ccccc1OCCCC(=O)Nc1ccc2c(c1)OCO2	-0.9	0.2	97.8*	-1.2	-2.0	4.1
Nc1ccc(C#Cc2ccc3c(=O)c4ccccc4oc3c2)cc1	8.8	3.4	1.5	8.0	-3.9	18.3
O=C(O)c1cc(C2CC2)nn1-c1ccccc1	6.4	3.1	0.8	9.6	1.4	6.2
C[C@@H](NS(=O)(=O)c1c(F)cccc1F)c1ccccc1	/	-4.7	/	/	/	/
COc1cc(C(=O)N/N=C(\Cc2ncc[nH]2)c2ccccc2)cc(OC)c1OC	0.6	1.1	20.2	9.5	-4.8	/
CC1=NOC(=O)/C1=C\c1ccc(-c2ccc(Cl)cc2Cl)o1	96.2*	3.4	/	14.8	-3.7	22.0
O=S1(=O)c2ccccc2N=NN1Cc1cc(Cl)cc(Cl)c1	/	/	99.0*	9.2	-0.8	-3.2
O=C(C1CC1)N1CCN=C1SCc1cccc(F)c1	-2.2	-0.2	99.0*	7.0	4.0	2.5
COc1cccc(C(C[N+](=O)[O-])c2c(C)[nH]n(-c3ccccc3)c2=O)c1 (configuration not stated)	-2.1	-1.2	-27.2	39.2*	-7.7	68.9*
CCCn1c(N)c(C(=O)CSc2nc3ccccc3s2)c(=O)[nH]c1=O	17.3	-3.7	97.1*	-7.5	-5.5	1.1
O=C(CSc1ncnc2ccccc12)NCc1ccc2c(c1)OCO2	-2.7	-0.1	25.1	0.2	7.7*	-13.0
O=C(NC1CCCCN(Cc2ccc(Cl)cc2)C1=O)c1c(F)cccc1F (configuration not stated)	/	0.2	/	/	/	/
COc1ccccc1/C=C1\SC(=S)N(Nc2nc(C)cc(C)n2)C1=O	-1.2	3.8	-3.0	19.0	-2.5	-2.8
CCc1ccc(-c2csc3[n+]2CCN3C(C)=O)cc1	-0.4	-1.0	98.9*	19.0	-4.8	2.1
CCN(CC)C(=O)c1cccc(-c2csc(C(NC(C)=O)c3cccc(OC)c3)n2)c1 (configuration not stated)	-1.9	-0.9	/	/	/	/
COc1cc(/C=N/NC(=O)c2cccc([N+](=O)[O-])c2)cc(OC)c1O	-3.2	1.9	97.8*	13.1	-1.2	0.4
O=S(=O)(c1ccc2c(c1)CCN2)N1CCOCC1	2.7	-3.6	77.7*	/	-0.4	-3.4
CCCC[C@@H](CCCc1ccc(F)cc1)CCC(=O)N(c1ccccc1)c1ccccc1	/	0.1	/	/	/	/
COC(=O)c1cnc(NNS(=O)(=O)c2ccc(Cl)cc2)nc1C(F)(F)F	-3.0	-3.8	4.9	28.6*	-2.6	-7.8
Cc1n[nH]c(=O)c2c(NC(=O)CSc3ncccn3)oc(C)c12	6.6	0.1	-4.9	/	-4.1	0.9
COc1ccc(C(=O)OCCCN(C)C2CN(Cc3cn(Cc4ccccc4F)nn3)S(=O)(=O)C2)cc1OC (configuration not stated)	/	2.1	/	/	/	/
